L3MBTL1 block: inhibitors of human L3MBTL1; Q9Y468; AlphaScreen L3MBTL1–H3K9me1 peptide binding; Potency, µM (top dose mostly 57.1 µM), inactives show at the highest dose activity, negative = inhibition, most hits filed as inhibitors; actives 0.66% (n = 230,000); AID 485360; note: potency is the fitted concentration of half-maximal effect; % is set by controls: 0 for no effect and ±100 for the full control effect; nearly all actives have a fitted effect of over 60% in size
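AlphaScreen proximity signal between nickel-chelate acceptor and streptavidin donor beads (final 10 ug/mL) reports binding of 50 nM L3MBTL1 to 75 nM biotin-H3 K9me1 peptide; complex incubated with compounds 30 min at room temperature; cefsulodin titration as control.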
KDM4E inh: inhibitors of human JMJD2E histone demethylase. B2RXH2. actives 1.6% (n = 230,000). AID 2147. Potency, µM (series often up to 57.1 µM), for the others: top-dose activity change, negative = inhibition, hits mostly inhibitors. JMJD2E catalytic domain, FDH-coupled NADH fluorescence (FDH is formaldehyde dehydrogenase); active = well fitted inhibition curve with a large enough effect, not every such curve was filed as active; inconclusive = small, poorly fitted or top-dose-only effect, or another doubt; inactive = no such curve, though single readings can be large or run the other way;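 note: potency is the fitted concentration of half-maximal effect; 0% = wells with enzyme and -100% = buffer wells without enzyme; nearly all actives have a fitted effect of over 50% in size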
Target sequence (B2RXH2 1-337 limits assumed): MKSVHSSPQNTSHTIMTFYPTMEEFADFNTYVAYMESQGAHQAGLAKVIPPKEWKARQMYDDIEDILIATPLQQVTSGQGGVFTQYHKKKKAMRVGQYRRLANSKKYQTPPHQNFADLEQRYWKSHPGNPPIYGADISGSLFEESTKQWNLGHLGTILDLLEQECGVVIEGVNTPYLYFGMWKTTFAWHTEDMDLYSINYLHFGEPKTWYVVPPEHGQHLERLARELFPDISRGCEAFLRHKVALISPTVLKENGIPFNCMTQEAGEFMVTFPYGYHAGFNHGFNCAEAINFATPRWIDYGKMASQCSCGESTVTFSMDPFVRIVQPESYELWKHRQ
PI5P4Ka inh: inhibitors of human PI5P4K alpha; max response, %; actives 1.2% (n = 330,000); PI5P4Kalpha enzyme, ADP-Glo luminescence, 60 min; hits give low values; AID 652105; P48426; active = max response of -50% or lower; inconclusive = between -30% and -50%; inactive = -30% or higher; note: value at the top dose of about 77 µM; % is set by controls: 0 for no effect and ±100 for the full control effect
Target sequence (P48426 whole entry, looked up): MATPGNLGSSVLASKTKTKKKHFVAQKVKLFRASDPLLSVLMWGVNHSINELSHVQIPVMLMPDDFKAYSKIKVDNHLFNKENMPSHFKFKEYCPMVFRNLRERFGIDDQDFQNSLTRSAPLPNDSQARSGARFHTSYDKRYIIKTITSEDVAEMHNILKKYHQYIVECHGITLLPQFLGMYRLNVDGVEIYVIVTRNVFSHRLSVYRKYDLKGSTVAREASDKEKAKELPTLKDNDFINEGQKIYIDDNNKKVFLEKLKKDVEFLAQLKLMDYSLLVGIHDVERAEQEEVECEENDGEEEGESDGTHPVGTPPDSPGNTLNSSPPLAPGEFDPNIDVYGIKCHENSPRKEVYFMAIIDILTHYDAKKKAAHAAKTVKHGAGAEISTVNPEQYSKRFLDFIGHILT
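Luminescence from ADP-Glo served as readout of PI5P4Kalpha activity in a qHTS format. Reaction: enzyme, substrate, compound, ATP at 5 microM final, 60 min at RT.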
HP1b chromo inh: blocks HP1-beta chromodomain binding to methylated histone tails; P83916; AlphaScreen HP1-beta / biotin-H3K9me3 peptide binding; Potency, µM (top dose mostly 114 µM), for inactives: at the top dose activity change, negative = inhibition, actives largely listed as inhibitors; actives 0.56% (n = 390,000); note: potency is the fitted concentration of half-maximal effect; nearly all actives have a fitted effect of over 70% in size
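HP1-beta protein (50 nM final) preincubated 30 min at room temperature with biotinylated H3(1-18)K9me3 peptide (50 nM) in PBS pH 7.4, 0.01% Tween-20, then compound added for 30 min. AlphaScreen streptavidin donor/nickel chelate acceptor beads (10 ug/mL final), 30 min dark, luminescence read.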
BAZ2B block: inhibitors of human BAZ2B bromodomain | Q9UIF8 | AlphaScreen BAZ2B-H3K14Ac peptide displacement | Potency, µM (series often up to 114 µM), without a hit: at the highest dose activity change, negative = inhibition, usual class: inhibitors | actives 4.4% (n = 360,000) | AID 504333; note: potency is the fitted concentration of half-maximal effect; % is set by controls: 0 for no effect and ±100 for the full control effect; nearly all actives have a fitted effect of over 60% in size
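Protein-peptide AlphaScreen: BAZ2B 50 nM, b-H3K14Ac 50 nM, 1x PBS pH 7.4 + 0.01% Tween-20. Preincubation 30 min RT; cpd 30 min RT (top 110 uM); beads 20 min RT, light-protected.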
JMJD2A Tudor inh: blocks the human JMJD2A Tudor domain; O75164; AlphaScreen JMJD2A-Tudor / H3K4me3 peptide binding; Potency, µM (doses to about 114 µM), for the others: at the top dose activity change, negative = inhibition, most hits filed as inhibitors; actives 4.4% (n = 390,000); AID 504339; note: potency is the fitted concentration of half-maximal effect; % is set by controls: 0 for no effect and ±100 for the full control effect; nearly all actives have a fitted effect of over 50% in size
* = called active by the depositor; ? = inconclusive; nt = not tested or not shown; [ ] = remark or other dose. Compounds with a hit are over-represented: about 5.7% of the library has one in this group of screens. Unless noted, calls come from the whole dose curve; as a rule, active = well fitted inhibition curve with a large enough effect; inconclusive = small, poorly fitted or top-dose-only effect; inactive = no such curve, though single readings can be large or run the other way.

SMILES	L3MBTL1 block	KDM4E inh	PI5P4Ka inh	HP1b chromo inh	BAZ2B block	JMJD2A Tudor inh
CC(C)Nc1nc(NC(C)C)nc(C(=O)OCCO)n1	nt	1.7%	-0.5	29.6%	35.5µM*	50.1µM*
CCCCNc1nc(C)c(C(C)=O)cc1C#N	6.6%	-7.7%	2.3	0.5%	-25.3%	-5.6%
Cc1ccc(CN2CCN(/N=C/c3sccc3C)CC2)c(C)c1	-14.9%	-13.5%	-0.9	?	28.2µM*	22.4µM*
CCS(=O)(=O)c1nc(S(=O)(=O)c2ccc(Cl)cc2)c(NCc2ccc(Cl)cc2)s1	nt	nt	nt	25.3%	0.5%	-15.8%
NC(=S)N=Nc1c(O)[nH]c2ccccc12	-4.3%	-2.8%	5.5	15.1%	-1.4%	?
Cc1ccn2c(=O)nc(SCC(=O)c3ccccc3)nc2c1	?	nt	-62.2*	24.7%	-29.1%	-31.7%
COc1cc(/C=C2\SC(=S)N(Nc3ncc(C(F)(F)F)cc3Cl)C2=O)ccc1O	nt	-5.2%	-21.8	?	35.5µM*	?
CN(Cc1ccc(OC(F)F)cc1)C(=O)c1ccc2c(=O)n3c(nc2c1)CCC3	8.0%	nt	4.7	26.6%	-3.6%	-9.2%
CC1=NN(C(C#N)c2ccc([N+](=O)[O-])cc2)C(C)(C)C1 (configuration not stated)	-5.3%	-10.3%	4.6	-20.1%	-36.3%	22.4µM*
Cc1ccc(NNC(=O)c2ccno2)cc1Cl	-9.9%	-25.6%	0.5	28.0%	-30.6%	-22.3%
COc1ccc(C2c3ccc4ccccc4c3Oc3ncn(CCCO)c(=N)c32)cc1 (configuration not stated)	5.9%	?	14.2	7.3%	70.8µM*	-32.8%
CCOc1ccc(-c2nc(SCC(=O)Nc3ccc(C)c(C)c3)n3[nH]c(=O)cc3n2)cc1	nt	nt	nt	?	50.1µM*	50.1µM*
COc1ccc(N2CCN(C(=O)c3ccc(Cl)c(S(=O)(=O)N4CCOCC4)c3)CC2)cc1	nt	nt	-10.1	1.5%	nt	-22.5%
CN(C)c1ccccc1C(=O)N1CCC(n2nccc2NC(=O)C2CC2)CC1	nt	nt	-0.1	38.8%	-20.2%	-2.1%
Cc1ccc(C2NC(=S)NC3=C2C(=O)CCC3)cc1 (configuration not stated)	9.6%	-2.3%	2.9	26.6%	-6.5%	17.5%
CCOc1ccc(CC(=O)C2C(=O)CCCC2=O)cc1OCC	2.9%	-23.6%	-6.0	44.9%	?	25.1µM*
CN1C(=O)C2(Oc3ccccc3C3CC(c4ccccc4)=NN32)c2ccccc21 (configuration not stated)	-7.1%	-6.5%	1.3	17.5%	-33.0%	?
O=C1/C(=C/C=C/c2ccco2)SC(=S)N1NS(=O)(=O)c1ccccc1	nt	15.8µM*	-80.9*	10µM*	7.08µM*	3.55µM*
Cc1cccc(C2c3[nH]c4ccccc4c3CCN2Cc2ccc(C)s2)n1 (configuration not stated)	-6.1%	-7.2%	9.1	-8.3%	-34.0%	?
C=CCN1C(=O)C(CC(=O)O)SC1=Nc1cccc([N+](=O)[O-])c1 (configuration not stated)	31.4%	-9.6%	-6.5	39.4%	-14.1%	-19.8%
COc1ccc(N2CCN(C(=O)C3CCCN(S(=O)(=O)c4ccc(C)cc4)C3)CC2)cc1 (configuration not stated)	nt	nt	-4.8	?	39.8µM*	-29.6%
CCc1ccc(OCC(O)CN2CCN(c3ccc(OC)cc3)CC2)cc1 (configuration not stated)	nt	nt	7.4	-15.7%	70.8µM*	35.5µM*
CCCCC[C@H](O)/C=C/[C@@H]1[C@@H](C/C=C\CCCC(=O)OC)[C@@H](O)C[C@H]1O	?	3.98µM*	1.0	?	14.1µM*	22.4µM*
CCOc1c(Br)cc(C2C=C(C(=O)O)Nc3ncnn32)cc1OC (configuration not stated)	nt	nt	nt	37.4%	-1.0%	-4.8%
CC1(C)CC(=O)C(N=Nc2cc(S(=O)(=O)N3CCOCC3)ccc2Cl)=C(O)C1	31.6µM*	-8.3%	-1.5	34.2%	56.2µM*	2.1%
SMILES	L3MBTL1 block	KDM4E inh	PI5P4Ka inh	HP1b chromo inh	BAZ2B block	JMJD2A Tudor inh
O=C(O)CSc1nnc(CNc2ccc(Cl)cc2)n1Cc1ccccc1	nt	?	-21.1	-2.4%	?	79.4µM*
COc1cc(/C=N/Nc2cccc(C)c2)ccc1OC(=O)c1cccs1	-0.6%	-4.5%	-6.7	14.7%	-37.8%	?
CCC(C)Nc1c([N+](=O)[O-])cc(C)cc1[N+](=O)[O-] (configuration not stated)	?	0.4%	-8.3	?	31.6µM*	20µM*
C/C=C/C(=O)[C@@H](C)[C@@H](/C=C/C[Si](C)(C)C)c1ccccc1	nt	nt	nt	31.8%	nt	-11.7%
COc1ccc(NC(C)=[N+](C)CCNS(=O)(=O)c2ccc(Cl)cc2)cc1	nt	nt	-22.3	?	56.2µM*	25.1µM*
COc1cc(OC)c(CN2CCc3c([nH]c4ccccc34)C2)cc1Br	-1.2%	nt	0.5	-20.3%	?	?
O=C(/C=C/c1ccc([N+](=O)[O-])cc1)N1CCN(Cc2ccccc2)CC1	-3.1%	nt	1.6	23.3%	2.3%	-9.0%
CC(C)NC(=O)CN1C(=O)c2cccnc2Sc2ccccc21	nt	nt	nt	19.6%	-17.5%	-8.0%
C(=N\N1CCN(Cc2ccccc2)CC1)/c1ccccc1	nt	0.7%	3.1	4.8%	?	-9.6%[11.4 µM]
O=C(Cn1sc2ccccc2c1=O)Nc1ccc(Cl)cc1	nt	nt	-81.8*	nt	nt	nt
CCN1C(=O)[C@H]2[C@H]3CN=C(SCC4CC4)N3[C@@](Cc3ccccc3)(C(=O)OC)[C@H]2C1=O	19.1%	nt	-0.7	9.1%	nt	89.1µM*
C=CC[n+]1c(C)csc1Nc1ccc(C)cc1	-28.3%	3.4%	0.2	?	31.6µM*	?
Cc1ccc2c(c1)cc(CN(Cc1cccs1)C(=O)c1ccco1)c1nnnn12	-0.2%	-4.8%	?	?	1.5%	28.2µM*
Cc1ccc(C(=O)NCC(=O)OCc2c(F)cccc2Cl)s1	4.9%	nt	-12.4	13.8%	nt	-16.4%
O=C(CNC(=O)c1ccco1)NCC(c1ccco1)N1CCCCC1 (configuration not stated)	2.3%	nt	0.5	43.1%	6.3%	-5.0%
CN(C)c1ccc(CNc2ccc3c(c2)ncn3C(C)(C)C)cc1	nt	nt	-3.5	35.5µM*	15.8µM*	14.1µM*
Cc1ccc(CNC(=O)C2CCC(CNS(=O)(=O)c3ccc(C)cc3)CC2)cc1 (configuration not stated)	nt	nt	nt	26.7%	1.5%	-13.5%
Cc1cccc(NCc2cc(Cl)ccc2O)n1	-6.5%	0.1%	nt	21.3%	12.8%	-4.7%
S=c1[nH]nc(-c2ccccc2)n1/N=C/c1ccc(Cl)cc1	nt	nt	-3.8	11.3%	-29.8%	?

Source: PubChem (National Center for Advancing Translational Sciences (NCATS))
